The text below walks through data of the supplement of paper PMC3842684.

Test [1] concerns P. falciparum NF54-pfs16-GFP early (I-III) stage gametocytes. The test is described as follows: relative % inhibition of viable gametocyte number; higher = more gametocytocidal. To be noted: stage: early (I-III) gametocyte, incubation 72 h. The method in brief: (§1)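 NF54 pfs16-GFP gametocytes, magnet-isolated at early (I/IIa, day 2) or late (day 8) stage, were plated at 10% parasitaemia, 0.1% haematocrit in 384-well poly-D-lysine imaging plates with compound in duplicate at 5 or 0.5 µM. Plates were incubated 72 h at 37°C, 5% CO2, 5% O2, then overnight with MitoTracker Red. Confocal imaging counted elongated GFP objects with MitoTracker signal above cut-off as viable gametocytes. Relative inhibition was normalised to in-plate vehicle and positive-control wells.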

The subject of test [2] is P. falciparum NF54-pfs16-GFP late (IV-V) stage gametocytes. The description is as above. To be noted: stage: late (IV-V) gametocyte, incubation 72 h. In a few lines: as §1

With `COCCN(C(=O)Cc1cccs1)C(C(=O)NCc1ccc(OC)cc1)c1ccc(C(C)C)cc1` (centres undefined), the relative % inhibition in test [1] (0.5 µM) is 25.1%; in test [1] (5 µM), 5.52%; in test [2] (0.5 µM) it was 13.7%; in test [2] (5 µM), -1.94%.
As for `CN(C)CCCNCc1ccc(-c2ccc(F)c(Cl)c2)o1`, the relative % inhibition in test [1] (0.5 µM) stood at 32.7%; in test [1] (5 µM) it was 99.5%; in test [2] (0.5 µM) it was 7.27%; in test [2] (5 µM) it was 20.8%.
For `O=C(NC1CCN(Cc2ccccc2)CC1)c1cc(-c2ccncc2)nc2ccc(Cl)cc12` the same measures were 17.7%, 64.3%, -28.1% and -1.38%.
For `CCOC(=O)C1=CN(C)C=C(C(=O)OCC)C1c1cc(Br)c(OCC)c(OC)c1` the same measures were 38.1%, 89.7%, 16.5% and 37.9%.
Regarding `COc1ccc(C2NCCc3c2[nH]c2ccccc32)cc1CN1CCN(c2ccc(F)cc2)CC1` (centres undefined), the relative % inhibition in test [1] (0.5 µM) turned out to be 18.2%; in test [1] (5 µM) it was 90%; in test [2] (0.5 µM), 8.16%; in test [2] (5 µM) it was 58%.
For `Oc1ccc2ccccc2c1CNc1nc2ccccc2[nH]1`, the relative % inhibition in test [1] (0.5 µM) came out at 11%; in test [1] (5 µM), 66.5%; in test [2] (0.5 µM) it was 6.29%; in test [2] (5 µM), 12%.
Take `CN(C)c1ccc(N2C(N)=NC(N)=NC2(C)C)cc1`: the relative % inhibition in test [1] (0.5 µM) was -7.59%; in test [1] (5 µM) it was -3.16%; in test [2] (0.5 µM), 20.3%; in test [2] (5 µM), -8.27%.
In the case of `O=C(NCc1ccco1)C1CCN(S(=O)(=O)c2ccc(Br)cc2)CC1`, the relative % inhibition is -6.48% in test [1] (0.5 µM), -2.56% in test [1] (5 µM), 29% in test [2] (0.5 µM) and 51.5% in test [2] (5 µM).
For `COc1ccc(C2C(C(=O)Nc3cccc(OC)c3)c3ccccc3C(=O)N2C2CCCCC2)cc1` (centres undefined) the same measures were 15.6%, 87.5%, 5.71% and 78.2%.
For `CCCCNCC(O)(c1ccc(Cl)cc1)c1ccc(Cl)cc1`, the relative % inhibition was 10.1% in test [1] (0.5 µM), 88.5% in test [1] (5 µM), 12.2% in test [2] (0.5 µM) and 44% in test [2] (5 µM).
For `CC(C)(C)C(=O)Nc1ccc(C(=O)Nc2cccc(-c3nc4ccccc4[nH]3)c2)cc1` the same measures were 7.02%, 15.3%, 3.45% and 17.3%.
For `O=C(Nc1cccc(C(F)(F)F)c1)c1cc(Cl)ccc1O` the same measures were -0.916%, 104%, 15% and 30.1%.
With `COc1ccccc1C(=O)ON=C(N)Cc1cccc2ccccc12`, the relative % inhibition in test [1] (0.5 µM) stood at 13.9%; in test [1] (5 µM) it was 78%; in test [2] (0.5 µM) it was 5.05%; in test [2] (5 µM), 92.5%.
For the compound `COc1ccc(C(=O)NC(c2ccc(Cl)cc2Cl)c2cc(Cl)c3cccnc3c2O)cc1` (centres undefined), the relative % inhibition in test [1] (0.5 µM) is 42.5%; in test [1] (5 µM), 107%; in test [2] (0.5 µM), 50.9%; in test [2] (5 µM), 98.7%.
For `CCOc1cccc(C(=O)Nc2ccc(-c3nc4ccccc4[nH]3)cc2)c1`, the relative % inhibition in test [1] (0.5 µM) is 35.7%; in test [1] (5 µM), -17.2%; in test [2] (0.5 µM), 4.79%; in test [2] (5 µM), 17.9%.
For `CCCN(CCC)CCCNC(=O)c1cc2c(-c3ccc(OC)c(OC)c3)nn(C)c2s1` the same measures were 29.6%, 43.5%, 18.3% and -7.44%.
For `COc1ccc(CCN2C(=O)c3[nH]nc(-c4cc(Cl)c(C)cc4O)c3C2c2ccccc2F)cc1` (centres undefined) the same measures were 1.69%, -0.844%, 30.2% and 51.9%.
For `c1ccc2cc3c(Nc4ccc(N5CCOCC5)cc4)ccnc3cc2c1` the same measures were -11.9%, 12.3%, 9.42% and 36.1%.
For the compound `CCOC(=O)c1cn(CC)c2cc(N(C)CCc3ccc(OC)c(OC)c3)c(F)cc2c1=O`, the relative % inhibition was 38.6% in test [1] (0.5 µM), 51.6% in test [1] (5 µM), 72.3% in test [2] (0.5 µM) and 97.7% in test [2] (5 µM).
Take `CCCCCCc1cc2cc(-c3nc4ccccc4[nH]3)c(=Nc3ccccc3C)oc2cc1O`: the relative % inhibition in test [1] (0.5 µM) turned out to be 60.1%; in test [1] (5 µM), 100%; in test [2] (0.5 µM) it was 35%; in test [2] (5 µM) it was 52.7%.
For `CCOc1c(Br)cc(C2C(C(=O)OC)=CN(C)C=C2C(=O)OC)cc1OC` the same measures were 17.4%, 88.4%, -1.2% and 68.1%.
`O=C(Nc1ccc(N2CCN(Cc3ccccc3)CC2)cc1)c1cccs1`: the relative % inhibition in test [1] (0.5 µM) came out at 14.2%; in test [1] (5 µM), 6.41%; in test [2] (0.5 µM), 6.6%; in test [2] (5 µM) it was 16.2%.
Regarding `CN(C)c1ccc(C=Cc2nc(=O)c3ccccc3o2)cc1`, the relative % inhibition is -10.1% in test [1] (0.5 µM), -23% in test [1] (5 µM), 27.4% in test [2] (0.5 µM) and 88.2% in test [2] (5 µM).
For `COCCNC(=O)c1ccc(OC2CCN(Cc3ccc(F)c(F)c3)CC2)c(Cl)c1`, the relative % inhibition in test [1] (0.5 µM) is 7.61%; in test [1] (5 µM), -0.414%; in test [2] (0.5 µM) it was 14.2%; in test [2] (5 µM) it was 39.9%.
For `O=C(Nc1cccc(-c2nc3ccccc3[nH]2)c1)c1cccc(NC(=O)c2ccco2)c1` the same measures were 12.9%, 20.8%, -1.52% and 0.95%.
Consider `CCN(CC)CCNc1ncnc2c1[nH]c1ccc(Br)cc12`, for which the relative % inhibition in test [1] (0.5 µM) was -15.3%; in test [1] (5 µM) it was 61.4%; in test [2] (0.5 µM), 12.4%; in test [2] (5 µM) it was 27.1%.
As to `COc1ccc(CCn2c(=N)c(C(=O)NCc3cccnc3)cc3c(=O)n4cccc(C)c4nc32)cc1`, the relative % inhibition in test [1] (0.5 µM) was 45.1%; in test [1] (5 µM), 70.9%; in test [2] (0.5 µM), -7.36%; in test [2] (5 µM) it was 11.2%.
As to `CCCCOc1ccc(C(=O)Nc2cc(C)on2)cc1`, the relative % inhibition in test [1] (0.5 µM) was 3%; in test [1] (5 µM), 12.9%; in test [2] (0.5 µM) it was -7.15%; in test [2] (5 µM), 17.4%.
On to `CN(C)c1ccc(N=Cc2ccc(N3CCOCC3)cc2)cc1`, for which the relative % inhibition in test [1] (0.5 µM) came to 2.5%; in test [1] (5 µM) it was 48.6%; in test [2] (0.5 µM), 22.1%; in test [2] (5 µM), 62%.
Consider `COc1ccc(-c2nc(NC(=O)CS(=O)(=O)c3ccc(F)cc3)sc2C)cc1`, for which the relative % inhibition in test [1] (0.5 µM) turned out to be 12.7%; in test [1] (5 µM), 100%; in test [2] (0.5 µM) it was 73%; in test [2] (5 µM) it was 92.9%.
For `c1ccc(C2=Nc3ccccc3N=C(c3ccccc3)c3ccccc32)cc1` the same measures were 35.8%, 101%, 15.2% and 47.2%.
`COc1ccc(CCN2CCC(CN(C)Cc3cnn(-c4ccccc4)c3)CC2)cc1`: the relative % inhibition in test [1] (0.5 µM) is 4.18%; in test [1] (5 µM), 65.3%; in test [2] (0.5 µM), 11.3%; in test [2] (5 µM), -5.77%.
Turning to `CCCC(c1nnnn1C1CCCCC1)N1CCN(C(=O)c2ccco2)CC1` (centres undefined), the relative % inhibition in test [1] (0.5 µM) is 0.873%; in test [1] (5 µM), -28.3%; in test [2] (0.5 µM), -2.74%; in test [2] (5 µM), 2.82%.
As to `CC(O)(c1ccc(Cl)cc1)C(CN1CCCCC1)c1ccccc1` (centres undefined), the relative % inhibition worked out at 20% in test [1] (0.5 µM), 59.1% in test [1] (5 µM), 14% in test [2] (0.5 µM) and 22.3% in test [2] (5 µM).
For `COc1ccc(-c2nc(N3CCN(C(=O)C4CCCCC4)CC3)c3c4c(sc3n2)CCCC4)cc1` the same measures were -24.1%, 55.7%, 92.2% and 86.8%.
As to `CCCCCCOC(=O)C1=C(C)NC(=O)NC1c1ccccc1F` (centres undefined), the relative % inhibition in test [1] (0.5 µM) is 9.08%; in test [1] (5 µM), 4.18%; in test [2] (0.5 µM), -3.35%; in test [2] (5 µM), 3.92%.
